Reference: PubChem BioAssay (NCI)
The panel holds about 79,000 compounds, 15% with a hit somewhere; the sample as a whole holds those more often. Activity calls are given as the source filed them. No stated cut-off is given here; in the data, active means growth inhibition above about 70%; inactive means the rest.

What was measured:
[1] = NCI Yeast Anticancer Drug Screen. Data for the sgs1 strain (AID 173);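 further: 0% = growth of vehicle-only control cultures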; settings: S. cerevisiae sgs1 mutant, stronger effect = higher value
Method in brief: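 Relative growth inhibition, referenced to vehicle, was determined in a yeast strain with a defined alteration affecting DNA damage repair or cell cycle control after compound exposure.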

[2] = NCI Yeast Anticancer Drug Screen. Data for the mlh1 rad18 strain (AID 175); settings: S. cerevisiae mlh1 rad18 strain growth inhibition, stronger effect = higher value
Method in brief: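 In this whole-cell yeast screen, a strain with altered DNA damage repair is challenged with compound, and its growth is measured against matched vehicle-treated controls.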

[3] = NCI Yeast Anticancer Drug Screen. Data for the rad18 strain (AID 177); settings: S. cerevisiae rad18 mutant growth inhibition, stronger effect = higher value
Method in brief: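 Screen uses a yeast strain with a defined lesion in DNA damage repair; compound effect is read as loss of growth compared to untreated vehicle cultures.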

[4] = NCI Yeast Anticancer Drug Screen. Data for the rad52 strain (AID 147);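 further: 0% = growth of vehicle-treated control cultures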; settings: S. cerevisiae rad52 mutant growth inhibition, stronger effect = higher value
Method in brief: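 Measured: yeast growth inhibition. System: strain with a defined DNA damage repair alteration. Reference: vehicle-treated control cultures.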

[5] = NCI Yeast Anticancer Drug Screen. Data for the wt1 strain (AID 149);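 further: 0% = growth of vehicle-treated wt1 cultures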; settings: S. cerevisiae wt1 strain (SPY 50644) growth inhibition, stronger effect = higher value
Method in brief: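 wt1 strain grown with compound or vehicle; inhibition taken from the growth difference.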

[6] = NCI Yeast Anticancer Drug Screen. Data for the rad50EPP+ strain (AID 151);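 further: 0% = growth of vehicle-treated control cultures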; settings: S. cerevisiae rad50 mutant strain, stronger effect = higher value
Method in brief: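 One strain with a rad50 alteration (rad50EPP+) was compound-treated, its growth then compared to that of vehicle controls.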

[7] = NCI Yeast Anticancer Drug Screen. Data for the rad50 strain (AID 155);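 further: 0% = growth of vehicle-only cultures of the same strain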; settings: S. cerevisiae rad50 strain growth inhibition, stronger effect = higher value
Method in brief: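 DNA repair mutant yeast, compound exposure, growth read-out; inhibition is taken relative to vehicle.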

[8] = NCI Yeast Anticancer Drug Screen. Data for the mec2-1 strain (AID 157); settings: S. cerevisiae mec2-1 strain, stronger effect = higher value
Method in brief: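 Test agents were screened against the mec2-1 yeast strain, with defined DNA repair or cell cycle alteration. Growth was scored as inhibition against vehicle-only controls.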

[9] = NCI Yeast Anticancer Drug Screen. Data for the rad14 strain (AID 159);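 further: 0% = growth of vehicle-treated control cultures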; settings: S. cerevisiae rad14 strain growth inhibition, stronger effect = higher value
Method in brief: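 DNA repair-defective yeast, compound-exposed; % growth inhibition derived by comparison with vehicle-treated controls.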

[10] = NCI Yeast Anticancer Drug Screen. Data for the sgs1 mgt1 strain (AID 161);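 further: 0% = growth of cultures given vehicle only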; settings: S. cerevisiae sgs1 mgt1 strain, stronger effect = higher value
Method in brief: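 Genetically altered yeast, compound exposure, growth inhibition relative to vehicle.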

[11] = NCI Yeast Anticancer Drug Screen. Data for the CLN2oe strain (AID 163);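 further: 0% = growth of vehicle-only control cultures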; settings: S. cerevisiae CLN2oe strain, stronger effect = higher value
Method in brief: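 Here, growth inhibition in a cell-cycle-altered yeast strain after compound exposure was quantified against vehicle control growth.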

[12] = NCI Yeast Anticancer Drug Screen. Data for the cln2 rad14 strain (AID 165);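 further: 0% = growth equal to vehicle treated cultures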; settings: S. cerevisiae cln2 rad14 strain, stronger effect = higher value
Method in brief: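 Growth of compound-exposed yeast (cln2 rad14 genotype) measured and expressed as inhibition relative to vehicle.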

[13] = NCI Yeast Anticancer Drug Screen. Data for the bub3 strain (AID 167); settings: S. cerevisiae bub3 mutant strain, stronger effect = higher value
Method in brief: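 In this screen, a yeast mutant lacking normal mitotic checkpoint function is challenged with compound. Relative growth versus vehicle gives the inhibition value.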

[14] = NCI Yeast Anticancer Drug Screen. Data for the wt2 strain (AID 169);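 further: 0% = growth of vehicle-treated yeast cultures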; settings: S. cerevisiae wt2 strain growth inhibition, stronger effect = higher value
Method in brief: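 Genetically defined yeast strains from a DNA-repair/cell-cycle panel were used. Compound-exposed yeast growth was measured, and the inhibition was calculated relative to vehicle treatment.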

[15] = at 5.0 µM (retest, dose inferred, filed as 0.5)
[16] = at 50.0 µM (retest, dose inferred, filed as 5.0)

Measured: growth inhibition

COc1cccc(C(c2cc3c(cc2O)OCO3)N2CCOCC2)c1OC (centres undefined)
active: [2]; [16] 71%
inactive: [1]; at 1.2 µM -6% | [1]; at 3.7 µM -7% | [1]; at 11.0 µM 8% | [1]; at 33.0 µM 10% | [1]; at 100.0 µM 60% | [2]; [15] 19% | [2]; at 50.0 µM 9.25% | [3]; at 1.2 µM -3% | [3]; at 3.7 µM 0% | [3]; at 11.0 µM 4% | [3]; at 33.0 µM 10% | [3]; at 100.0 µM 36%

O=[N+]([O-])c1cccc2nc3ccccc3c(NCCc3cccc[n+]3[O-])c12
active: [4]; at 11.0 µM 81% | [4]; at 33.0 µM 92% | [4]; at 100.0 µM 97% | [5]; at 100.0 µM 70% | [6]; at 11.0 µM 72% | [6]; at 33.0 µM 82% | [6]; at 100.0 µM 90% | [7]; [15] 70% | [7]; at 33.0 µM 88% | [7]; [16] 96% | [7]; at 50.0 µM 87.5% | [7]; at 100.0 µM 94% | [8]; at 33.0 µM 95% | [8]; [16] 98% | [8]; at 50.0 µM 83.2% | [8]; at 100.0 µM 98% | [9]; at 11.0 µM 89% | [9]; at 33.0 µM 97% | [9]; at 100.0 µM 99% | [10]; [15] 91% | [10]; [16] 97% | [10]; at 50.0 µM 91.8% | [11]; at 100.0 µM 86% | [12]; [15] 85% | [12]; [16] 99% | [12]; at 50.0 µM 95.2% | [13]; [16] 83% | [14]; at 100.0 µM 79% | [1]; at 3.7 µM 75% | [1]; at 11.0 µM 89% | [1]; at 33.0 µM 93% | [1]; at 100.0 µM 96% | [2]; [15] 88% | [2]; [16] 98% | [2]; at 50.0 µM 93.8% | [3]; at 1.2 µM 92% | [3]; at 3.7 µM 94% | [3]; at 11.0 µM 94% | [3]; at 33.0 µM 96% | [3]; at 100.0 µM 96%
inactive: [4]; at 1.2 µM 15% | [4]; at 3.7 µM 47% | [5]; at 1.2 µM 0% | [5]; at 3.7 µM 1% | [5]; at 11.0 µM 11% | [5]; at 33.0 µM 27% | [6]; at 1.2 µM 21% | [6]; at 3.7 µM 43% | [7]; at 1.2 µM 10% | [7]; at 3.7 µM 30% | [7]; at 11.0 µM 68% | [8]; at 1.2 µM 2% | [8]; at 3.7 µM 18% | [8]; [15] 25% | [8]; at 11.0 µM 62% | [9]; at 1.2 µM 12% | [9]; at 3.7 µM 37% | [11]; at 1.2 µM -11% | [11]; at 3.7 µM -12% | [11]; at 11.0 µM 6% | [11]; at 33.0 µM 35% | [13]; at 1.2 µM -12% | [13]; at 3.7 µM -13% | [13]; [15] 3% | [13]; at 11.0 µM -11% | [13]; at 33.0 µM 17% | [13]; at 50.0 µM 53.2% | [13]; at 100.0 µM 65% | [14]; at 1.2 µM 1% | [14]; at 3.7 µM 3% | [14]; at 11.0 µM 14% | [14]; at 33.0 µM 35% | [1]; at 1.2 µM 43%

CC(=O)Oc1ccc(C(=O)c2ccccc2)c(O)c1
active: [4]; at 100.0 µM 96% | [5]; at 100.0 µM 96% | [6]; at 100.0 µM 85% | [7]; [16] 95% | [7]; at 50.0 µM 70.2% | [7]; at 100.0 µM 96% | [8]; [16] 99% | [8]; at 100.0 µM 96% | [9]; at 100.0 µM 92% | [10]; [16] 88% | [10]; at 50.0 µM 74.5% | [11]; at 100.0 µM 96% | [12]; [16] 82% | [13]; [16] 88% | [13]; at 50.0 µM 74% | [13]; at 100.0 µM 95% | [14]; at 100.0 µM 94% | [1]; at 100.0 µM 96% | [2]; [16] 98% | [3]; at 100.0 µM 97%
inactive: [4]; at 1.2 µM -7% | [4]; at 3.7 µM -10% | [4]; at 11.0 µM 2% | [4]; at 33.0 µM 28% | [5]; at 1.2 µM -2% | [5]; at 3.7 µM -1% | [5]; at 11.0 µM -4% | [5]; at 33.0 µM 10% | [6]; at 1.2 µM 14% | [6]; at 3.7 µM 20% | [6]; at 11.0 µM 19% | [6]; at 33.0 µM 47% | [7]; at 1.2 µM -4% | [7]; at 3.7 µM 1% | [7]; [15] 60% | [7]; at 11.0 µM -2% | [7]; at 33.0 µM 32% | [8]; at 1.2 µM -31% | [8]; at 3.7 µM -5% | [8]; [15] 64% | [8]; at 11.0 µM 2% | [8]; at 33.0 µM 26% | [8]; at 50.0 µM 50% | [9]; at 1.2 µM -24% | [9]; at 3.7 µM -20% | [9]; at 11.0 µM -19% | [9]; at 33.0 µM 21% | [10]; [15] -18% | [11]; at 1.2 µM -7% | [11]; at 3.7 µM -9% | [11]; at 11.0 µM -10% | [11]; at 33.0 µM 12% | [12]; [15] 27% | [12]; at 50.0 µM 58.9% | [13]; at 1.2 µM -36% | [13]; at 3.7 µM -38% | [13]; [15] 5% | [13]; at 11.0 µM -58% | [13]; at 33.0 µM -25% | [14]; at 1.2 µM -3% | [14]; at 3.7 µM 7% | [14]; at 11.0 µM 7% | [14]; at 33.0 µM 21% | [1]; at 1.2 µM 6% | [1]; at 3.7 µM 10% | [1]; at 11.0 µM 13% | [1]; at 33.0 µM 46% | [2]; [15] 50% | [2]; at 50.0 µM 61.8% | [3]; at 1.2 µM 0% | [3]; at 3.7 µM 13% | [3]; at 11.0 µM 17% | [3]; at 33.0 µM 39%
